An excerpt weighted towards active compounds, which were near 4.7% of everything screened.
D1 PAM – enhances dopamine response at the human D1 receptor. P21728. HEK293 TREx D1 cells, calcium flux, dopamine EC20 potentiation. potentiation, % at 10 µM. hit rate 0.036% among 360,000; in the data active means potentiation above about 30%; further: 0% is about no effect
Target sequence (P21728 whole entry, looked up): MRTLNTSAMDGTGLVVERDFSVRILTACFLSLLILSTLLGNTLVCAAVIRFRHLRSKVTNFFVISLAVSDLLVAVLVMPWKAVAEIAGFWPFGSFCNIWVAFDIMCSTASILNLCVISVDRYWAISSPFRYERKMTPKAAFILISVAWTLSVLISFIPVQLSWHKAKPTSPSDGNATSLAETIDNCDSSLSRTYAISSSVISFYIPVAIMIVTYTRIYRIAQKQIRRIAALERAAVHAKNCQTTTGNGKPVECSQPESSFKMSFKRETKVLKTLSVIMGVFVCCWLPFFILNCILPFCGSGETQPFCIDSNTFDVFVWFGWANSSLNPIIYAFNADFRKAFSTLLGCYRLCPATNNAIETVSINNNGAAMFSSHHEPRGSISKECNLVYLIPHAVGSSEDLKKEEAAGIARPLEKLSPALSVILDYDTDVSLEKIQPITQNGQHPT
D1 agonist – human D1 receptor agonism; HEK293 T-REx D1 cells, calcium flux, agonist mode; hit rate 1% among 360,000; activation, % at 2 µM; further: 0% is about no effect
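Tetracycline-induced HEK293 TREx D1 cells, force-coupled to calcium signalling, were dye-loaded with a no-wash calcium kit. Compound was pin-added after a 10 s baseline. Fluorescence was read kinetically at 1 cycle/s for 180 s, with calcium rises flagged as agonism.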
D1 antagonist – antagonists of human D1 dopamine receptor. activity change, negative = inhibition, % at 10 µM. hit rate 3.2% among 360,000. HEK293 TREx D1 cells, calcium flux, dopamine EC80; hits give low values; in the data active means activity change below about -30%; further: on the % scale 0 is the no-effect control and ±100 the full control effect
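Cells carrying a force-coupled, tetracycline-inducible human D1 receptor report calcium flux. Each well gets a 10 s baseline, compound with 180 s monitoring, then an EC80 dopamine stimulus with a second 180 s kinetic read.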
TRHR enhancer – allosterically enhances the human TRH receptor. AID 493056. P34981. enhancement, % at 2 µM. TRHR cells, fluo-8 calcium fluorescence, EC20 TRH enhancement. hit rate 0.66% among 360,000; in the data active means enhancement above about 30%; further: 0% is about no effect
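TRHR-expressing cells loaded with fluo-8 calcium dye were read kinetically (ex 480/em 530) during compound addition, then stimulated with an EC20 of TRH (10 nM final). Enhancement of the Gq-mediated intracellular calcium response was scored.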
TRHR agonist – TRH receptor (human) agonism. AID 493084. P34981. activation, % at 2 µM. hit rate 0.18% among 360,000. TRHR cells, calcium flux fluo-8, FDSS agonist mode; further: 0% is about no effect
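In this calcium-flux screen, cells bearing human TRHR are dye-loaded with fluo-8, baselined for 10 cycles, then exposed to library compounds; positive kinetic calcium responses during the agonist phase mark hits, with TRH as control.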
An asterisk follows results filed as active; · = no result shown; ! = a repeat was not active. Unless noted, no stated cut-off is given here; in the data, active means activation above about 30%; inactive means the rest.

SMILES	D1 PAM	D1 agonist	D1 antagonist	TRHR enhancer	TRHR agonist
CCc1c(C)nc2nncn2c1Nc1ccc(C)c(F)c1	-2.0	-1.2	-3.0	8.2	-0.8
CS(=O)(=O)C1=NSC2=NC(=O)/C(=C\c3cccn3-c3ccc(Cl)cc3)C(=N)N21	-5.0	3.5	-35.7*	-5.3	0.3
O=C(CSc1ccccn1)Nc1ccc2ccccc2c1	-3.5	1.0	-7.7	-9.7	-2.2
O=C(Nc1cccc(F)c1)NC1CC2CCCC(C1)N2C1CC1 (configuration not stated)	-10.4	2.7	-34.3*	-0.4	-0.1
Cc1ccc(C)c(S(=O)(=O)NCc2ccncc2)c1	-11.4	11.0	-42.8*	15.2	-2.9
COC(=O)C1=C(C)N(Cc2ccccc2)C(=NCc2ccc(OC)cc2)N[C@H]1c1cccc(F)c1	-4.8	26.6	-5.3	-1.6	5.1
COc1ccc(N(C)C(=O)c2cc3c(s2)-c2ccccc2OC3)c(OC)c1	-8.9	2.4	-40.1*	-3.0	-0.6
CNCCOc1ccccc1-c1ccccc1	-3.1	0.8	-1.5	-1.9	-1.0
COC(=O)c1ccccc1NC(=O)C1CCN(C(=O)N2CC(C)Oc3ccccc32)CC1 (configuration not stated)	-2.0	-0.3	-1.8	9.2	-0.2
O=C(COC(=O)CSc1ccc([N+](=O)[O-])cc1)NCCCc1ccccc1	-8.4	9.1	-32.7*	-4.6	-0.3
O=C(O)CCCN1C(=O)C(=O)/C(=C(/O)c2ccccc2)C1/C=C/c1ccccc1 (configuration not stated)	-4.0	2.6	-30.8*	19.8	-0.2
Cn1c(N)c(C(=O)N/N=C/c2ccccc2)sc1=S	-5.9	4.1	-13.0	35.7*	0.2
Cc1cc(NC(=O)CCN2CCC(C(N)=O)CC2)ccc1Br	-2.4	3.6	-4.3	6.5	-0.9
COc1cc(C2c3c(oc4cc(C)c(C)cc4c3=O)C(=O)N2CCCN2CCOCC2)ccc1O (configuration not stated)	0.8	1.0	-7.2	5.0	-0.1
O=C1COc2ccc(C(=O)COC(=O)Cc3c(F)cccc3Cl)cc2N1	0.6	12.0	-30.8*	-2.4	-0.3
O=C(O)/C=C/C(=O)NNC(=O)c1ccccc1Br	-8.5	-1.4	-40.6*	-3.0	0.1
C=CCn1c(CNC(=O)c2cccs2)nnc1SCc1ccc(Cl)cc1Cl	-2.5	59.7*	3.5	10.1	-0.6
C=CCn1c(SCC(=O)N2CCCC2=O)nc2sc(CC)cc2c1=O	-2.1	7.5	4.3	1.5	0.5
COc1ccc(OC)c(-c2csc(-c3c(N)c(C(=O)c4ccc(Cl)cc4)n4ccccc34)n2)c1	-2.4	1.7	5.6	0.9	1.3
Cc1ccc(S(=O)(=O)N2CCCOC2CNC(=O)C(=O)NCCc2c[nH]c3ccccc23)cc1 (configuration not stated)	-12.8	1.3	-35.8*	0.7	-0.8
CC(=O)Nc1ccc(Nc2nc(C)c([N+](=O)[O-])c(N(C)c3ccccc3)n2)cc1	-11.3	5.9	-31.8*	6.4	0.2
O=C(CN1C(=O)NC2(CCCC2)C1=O)OCCOc1ccccc1	0.4	1.0	4.2	9.1	-0.1
N#Cc1nc(COc2ccc(F)cc2)oc1N1CCC(Cc2ccccc2)CC1	1.6	48.3*	0.5	2.5	-0.3
CC(C)N=C1NN=C(c2ccc(Cl)c(Cl)c2)CS1	-3.1	2.2	11.5	-7.1	-0.8
CCCCn1cc(S(=O)(=O)c2ccc(CC)cc2)c(=O)c2cc(F)c(N3CCCC(C)C3)cc21 (configuration not stated)	-0.2	2.5	17.0	38.8*	-0.9
SMILES	D1 PAM	D1 agonist	D1 antagonist	TRHR enhancer	TRHR agonist
CC(=O)Nc1nc(S(=O)(=O)c2ccc(C)cc2)c(Cl)s1	0.8	0.7	-5.5	-4.2	0.4
CC(CC(=O)O)CC(=O)Nc1ccccc1C(=O)O (configuration not stated)	-4.2	3.7	-30.1*	-4.4	0.0
Cc1ccc(NC(=O)NNC(=O)c2cc3ccccc3cc2O)cc1	-2.2	3.9	-0.6	3.1	1.0
Cc1cc(Nc2cccc(F)c2)nc(-c2ccccc2O)n1	-9.3	2.4	-18.6	0.7	0.2
Cc1ccc(C)c(N2C(=O)N(Cc3ccccc3C)c3ccccc3S2(=O)=O)c1	-1.6	4.6	-7.0	-12.1	1.5
CC(=O)Nc1ccc(NCc2nnc3n2CCCCC3)cc1	-1.8	-0.2	-12.6	0.3	0.3
Cc1oc(-c2cccc(F)c2)nc1CN1CCCN(C(=O)c2ccco2)CC1	3.6	1.9	-1.0	7.8	-0.3
Oc1ccccc1-c1nc(NCc2ccco2)c2ccccc2n1	-1.9	2.3	-3.3	-2.9	0.6
CC1CC(N(C(=O)c2ccco2)c2ccccc2)c2ccccc2N1C(=O)c1ccco1 (configuration not stated)	8.2	0.6	21.1	11.7	-0.7
CCOc1ccc(CNC(=O)c2ccc3c(c2)sc2nc(-c4ccccc4)cn23)cc1	-2.0	-1.1	11.1	-5.3	-0.1
Cc1[nH]c2ccccc2c1/C=C/c1nc2ccccc2c(=O)n1-c1cccc([N+](=O)[O-])c1	-9.8	-1.0	-36.7*	0.2	-0.6
Cc1cc(C)c(S(=O)(=O)c2ccc(Cl)cc2)c(=O)[nH]1	3.0	1.9	4.0	6.0	0.2
Cc1cc(OCC(=O)Nc2cccnc2)c2c(C)c(C)c(=O)oc2c1	-19.8	2.5	-36.6*	0.6	0.5
O=c1c2cc(Cl)ccc2nc(-c2ccc(Cl)c(Cl)c2)n1O	-10.4	87.7*	-44.5*	9.3	16.6
C/C(=N\Nc1nc2ccccc2[nH]1)c1ccc(C)o1	-8.6	3.0	-51.8*	2.5	-0.4
CCCCc1cc(=O)oc2c(CN(CC)CC)c(O)c(Cl)cc12	-3.0	-3.0	5.9	4.1	0.1
c1ccc(COc2ccc(OCCN3CCCCC3)cc2)cc1	-3.8	43.3*	-31.3*	3.2	4.6
Cc1cccc2cc(C#N)c(SCC(=O)Nc3ccccc3N3CCOCC3)nc12	-0.3	4.7	0.9	7.1	0.9
Clc1cccc(C2Nc3cccc4cccc(c34)N2)c1Cl	-12.2	2.0	-35.8*	-11.2	-0.2
NC(=Nc1ccc(Br)cc1)c1ccccc1	-0.3	44.7*	-38.7*	-14.8	19.2
O=C(c1nc[nH]c1C(=O)N1CCc2ccccc2C1)N1CCc2ccccc2C1	-1.7	0.5	-66.3*	6.8	0.0
Cc1ccc(/C=C/C(=O)c2ccccc2O)cc1	0.7	1.4	-5.2	1.0	0.0
COc1cccc(NC(=O)Cn2nnc(-c3nc(-c4ccccc4)no3)c2N)c1	-4.8	0.7	-1.6	0.7	0.5
